± gives the standard deviation.
system: MILI (PIWIL2) piRISC loaded with L1MC piRNA (26 nt); test: pre-steady-state target cleavage rate (min^-1); guide: L1MC piRNA 5'p-UAACUAAAUACUAUGCAAGCUGUAGG; higher = faster piRNA-guided slicing of the target; details: auxiliary factor: 500 nM mouse GTSF1
Method in brief: (§1)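 Cleave-'n-Seq: 1 nM active affinity-purified piRISC with one synthetic guide and 0.1 nM transcribed, DNA-blocked target RNA library were mixed, with or without 500 nM GTSF1 partner protein, in HEPES–potassium acetate buffer at 33 °C for 0–8 or 0–960 min. Uncleaved targets were sequenced and normalised to depth and to weakly complementary targets, three trials were pooled, and k3 was capped at 0.0001 min^-1. The pre-steady-state cleavage rate was fitted […].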

Row | Sequence | pre-steady-state target cleavage rate
1 | UCCUGGAUGUGCUUGCAUCGUAUUUAGUUA | 0.0778 ± 0.017
2 | UCCUGGUACAGCUUGCCAUAGUAUUUAGUUA | 0.224 ± 0.059
3 | UCCUGCUACAGCUUGCAUAGUAUUUGAGUUA | 0.135 ± 0.02
4 | UCCUCCUACGAGCUUGCAUAGUAUUUAGUUA | 0.163 ± 0.018
5 | UCCUGGAUGAGCUUGCAUAGUAUUUAAGUUA | 0.153 ± 0.025
6 | UCCUGGAUCUGCUUGGAUAGUAUUUAGUUA | 0.165 ± 0.019
7 | UCCUGGAAGAGCUUGCAUAGUAUUUAGUUA | 0.223 ± 0.014
8 | UCCUGGAGCAGCUUGCAUAGUAUUUAGUUA | 0.333 ± 0.021
9 | UCCUGGAUCAGCUCGCAUAGUAUUUAGUUA | 0.284 ± 0.019
10 | UCCUGGAUGAGCUUGCAUAGUAUAUAGUUA | 0.24 ± 0.031
11 | UCCUCCUACAGCUUGCAUAGUAUUUAGUAUA | 0.258 ± 0.028
12 | UCCUGGAACAGCAUGCAUAGUAUUUAGUUA | 0.256 ± 0.02
13 | UCCUGCUACAGGUUGCAUAGUAUUUAGUUA | 0.246 ± 0.011
14 | UCCUGGUACAGCUUGCAAAGUAUUAAGUUA | 0.0919 ± 0.018
15 | UCCUGGAACAGCAUGCAUAGUAUUUAGUAA | 0.214 ± 0.019
16 | UCCUGGUCCAGCUUGCAUAGUAUUUAGUUA | 0.232 ± 0.02

same assay, conditions: auxiliary factor: none (no GTSF1)

Row | Sequence | pre-steady-state target cleavage rate
17 | UCCUGGAACGGCUUGCAUAGUAUUUAGUUA | 0.0129 ± 0.0024
18 | UCCUGGAUGAGCUUGCAUAGUAUGUAGUUA | 0.0043 ± 0.003
19 | UCCUGGAUGAGGUUGCAUAGUAAUUAGUUA | 0.00411 ± 0.0022
20 | UCCUGGAUCAGCUAGCUUAGUAUUUAGUUA | 0.00868 ± 0.002
21 | UCCUCCUACUGCUUGCAUAGAAUUUAGUUA | 0.00232 ± 0.002
22 | UCCUGGAUGAGCUUUCAUAGUAUUUAGUUA | 0.00493 ± 0.0026
23 | UCCUGGAUGAGCUAGCAUAGUUUUUAGUUA | 0.00507 ± 0.0028
24 | UCCUCCUUGUGCUUGCAUAGUAUUUAGUUA | 0.00963 ± 0.002
25 | UCCUCCUUCAGCAUGCAUAGUAUUUAGUUA | 0.00701 ± 0.0018
26 | UCCUCCUUGAGCUUGCAUAGUAUUUAGUAA | 0.00389 ± 0.0017
27 | UCCUCCUACAGCUUGCAUAGAUUUUAGUUA | 0.00358 ± 0.002
28 | UCCUGGAUGUGCUUGCACAGUAUUUAGUUA | 0.00631 ± 0.0022
29 | UCCUCGAUCAGCUUGCAUAGUAUUUAGUUA | 0.0102 ± 0.0027
30 | UCCUCCUACAGCUUGCAUAGUAUUUAGUA | 0.00474 ± 0.0025
31 | UCCUCCUAUAGCUUGCAUAGUAUUUAGUUA | 0.00658 ± 0.0019
32 | UCCUGGAUGAGCUUGCUUAGUAAUUAGUUA | 0.00839 ± 0.0025
33 | UCCUGGAUGUGGUUGCAUAGUUUUUAGUUA | 0.00954 ± 0.0033
34 | UCCUGGAUCAGGUUGCAUAGUUUUUAGUUA | 0.00644 ± 0.0022
35 | UCCUGGUACAGCUUGGAUAGUAAUUAGUUA | 0.00415 ± 0.0029
36 | UCCUGGAUGAGGUUGCAUAGUAUUUAGUUA | 0.0136 ± 0.0032

Row | Sequence | pre-steady-state target cleavage rate
37 | UCCUGGAUCAGCUUGCAUAGUCUUUAGUUA | 0.00789 ± 0.0024
38 | UCCUGGAUCAGCUUGCAUAGUAUUAUGUUA | 0.00357 ± 0.0028
39 | UCCUGCUACAGCUUGCACAGUAUUUAGUUA | 0.00803 ± 0.0023
40 | UCCUGCUACAGCUUGCUAAGUAUUUAGUUA | 0.00399 ± 0.0022
41 | UCCUGGAUGUGCUUGCAUCGUAUUUAGUUA | 0.0103 ± 0.0028
42 | UCCUGGUACAGCUUGCCAUAGUAUUUAGUUA | 0.00532 ± 0.0033
43 | UCCUGCUACAGCUUGCAUAGUAUUUGAGUUA | 0.00331 ± 0.0024
44 | UCCUCCUACGAGCUUGCAUAGUAUUUAGUUA | 0.00585 ± 0.0022
45 | UCCUGGAUGAGCUUGCAUAGUAUUUAAGUUA | 0.00993 ± 0.0029
46 | UCCUGGAUCUGCUUGGAUAGUAUUUAGUUA | 0.0102 ± 0.0026
47 | UCCUGGAAGAGCUUGCAUAGUAUUUAGUUA | 0.0115 ± 0.0029
48 | UCCUGGAGCAGCUUGCAUAGUAUUUAGUUA | 0.0118 ± 0.0032
49 | UCCUGGAUCAGCUCGCAUAGUAUUUAGUUA | 0.00608 ± 0.0029
50 | UCCUGGAUGAGCUUGCAUAGUAUAUAGUUA | 0.00759 ± 0.0023
51 | UCCUCCUACAGCUUGCAUAGUAUUUAGUAUA | 0.00757 ± 0.0027
52 | UCCUGGAACAGCAUGCAUAGUAUUUAGUUA | 0.00812 ± 0.0028
53 | UCCUGCUACAGGUUGCAUAGUAUUUAGUUA | 0.013 ± 0.0028
54 | UCCUGGUACAGCUUGCAAAGUAUUAAGUUA | 0.00406 ± 0.0027
55 | UCCUGGAACAGCAUGCAUAGUAUUUAGUAA | 0.00404 ± 0.0034
56 | UCCUGGUCCAGCUUGCAUAGUAUUUAGUUA | 0.0129 ± 0.0037

system: EfPiwi piRISC loaded with L1MC piRNA (26 nt); test: pre-steady-state target cleavage rate (min^-1); auxiliary factor: 500 nM Ephydatia muelleri Gtsf1; guide: L1MC piRNA 5'p-UAACUAAAUACUAUGCAAGCUGUAGG; MIWI and MILI are mouse PIWI proteins and EfPiwi is from a freshwater sponge; tags in brackets are library labels; higher = faster piRNA-guided slicing of the target; details: not given
Method in brief: as §1

Row | Sequence | pre-steady-state target cleavage rate
57 | UCCUGGAACGGCUUGCAUAGUAUUUAGUUA | 0.0243 ± 0.0075
58 | UCCUGGAUGAGCUUGCAUAGUAUGUAGUUA | 0.0135 ± 0.0044
59 | UCCUGGAUGAGGUUGCAUAGUAAUUAGUUA | 0.00522 ± 0.003
60 | UCCUGGAUCAGCUAGCUUAGUAUUUAGUUA | 0.00676 ± 0.0036
61 | UCCUCCUACUGCUUGCAUAGAAUUUAGUUA | 0.00761 ± 0.0021
62 | UCCUGGAUGAGCUUUCAUAGUAUUUAGUUA | 0.00433 ± 0.0018
63 | UCCUGGAUGAGCUAGCAUAGUUUUUAGUUA | 0.00278 ± 0.0027
64 | UCCUCCUUGUGCUUGCAUAGUAUUUAGUUA | 0.0113 ± 0.0034
65 | UCCUCCUUCAGCAUGCAUAGUAUUUAGUUA | 0.0621 ± 0.018
66 | UCCUCCUUGAGCUUGCAUAGUAUUUAGUAA | 0.00719 ± 0.0026
67 | UCCUCCUACAGCUUGCAUAGAUUUUAGUUA | 0.0032 ± 0.002
68 | UCCUGGAUGUGCUUGCACAGUAUUUAGUUA | 0.00686 ± 0.0028
69 | UCCUCGAUCAGCUUGCAUAGUAUUUAGUUA | 0.121 ± 0.023
70 | UCCUCCUACAGCUUGCAUAGUAUUUAGUA | 0.00701 ± 0.0026
71 | UCCUCCUAUAGCUUGCAUAGUAUUUAGUUA | 0.0108 ± 0.0034
72 | UCCUGGAUGAGCUUGCUUAGUAAUUAGUUA | 0.00425 ± 0.0027
73 | UCCUGGAUGUGGUUGCAUAGUUUUUAGUUA | 0.00827 ± 0.0052
74 | UCCUGGAUCAGGUUGCAUAGUUUUUAGUUA | 0.00481 ± 0.0024
75 | UCCUGGUACAGCUUGGAUAGUAAUUAGUUA | 0.00316 ± 0.0025
76 | UCCUGGAUGAGGUUGCAUAGUAUUUAGUUA | 0.00786 ± 0.0024

Row | Sequence | pre-steady-state target cleavage rate
77 | UCCUGGAUCAGCUUGCAUAGUCUUUAGUUA | 0.0204 ± 0.0053
78 | UCCUGGAUCAGCUUGCAUAGUAUUAUGUUA | 0.005 ± 0.0024
79 | UCCUGCUACAGCUUGCACAGUAUUUAGUUA | 0.0133 ± 0.0041
80 | UCCUGCUACAGCUUGCUAAGUAUUUAGUUA | 0.00353 ± 0.0029
81 | UCCUGGAUGUGCUUGCAUCGUAUUUAGUUA | 0.00598 ± 0.0028
82 | UCCUGGUACAGCUUGCCAUAGUAUUUAGUUA | 0.0045 ± 0.0021
83 | UCCUGCUACAGCUUGCAUAGUAUUUGAGUUA | 0.0068 ± 0.0022
84 | UCCUCCUACGAGCUUGCAUAGUAUUUAGUUA | 0.0144 ± 0.0051
85 | UCCUGGAUGAGCUUGCAUAGUAUUUAAGUUA | 0.0082 ± 0.0031
86 | UCCUGGAUCUGCUUGGAUAGUAUUUAGUUA | 0.0089 ± 0.0032
87 | UCCUGGAAGAGCUUGCAUAGUAUUUAGUUA | 0.0725 ± 0.016
88 | UCCUGGAGCAGCUUGCAUAGUAUUUAGUUA | 0.101 ± 0.024
89 | UCCUGGAUCAGCUCGCAUAGUAUUUAGUUA | 0.0549 ± 0.013
90 | UCCUGGAUGAGCUUGCAUAGUAUAUAGUUA | 0.00625 ± 0.0026
91 | UCCUCCUACAGCUUGCAUAGUAUUUAGUAUA | 0.00856 ± 0.0035
92 | UCCUGGAACAGCAUGCAUAGUAUUUAGUUA | 0.0466 ± 0.011
93 | UCCUGCUACAGGUUGCAUAGUAUUUAGUUA | 0.0242 ± 0.0053
94 | UCCUGGUACAGCUUGCAAAGUAUUAAGUUA | 0.00292 ± 0.0026
95 | UCCUGGAACAGCAUGCAUAGUAUUUAGUAA | 0.00384 ± 0.0023
96 | UCCUGGUCCAGCUUGCAUAGUAUUUAGUUA | 0.0262 ± 0.007
